In PubChem BioAssay (NCATS):
“And” between values parts separate entries of the source, which are not always exact repeats. Equal values may be shown once. Results filed as inconclusive are left out. The source holds several records for some structures; these can differ, active in one and inactive in another. The source made the active and inactive calls. Unless noted, calls come from the whole dose curve; as a rule, active = well fitted curve in the direction sought with a large enough effect; inconclusive = small, poorly fitted or top-dose-only effect, or another doubt; inactive = no such curve, though single readings can be large; an effect the other way counts as inactive or inconclusive.

Key:
[1] = Cell Viability - Hek293 (AID 427;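 active = compounds whose dose-response curve shows a full or clear partial loss of cell viability, called from curve shape rather than a numeric limit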;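 note: potency is the fitted concentration of half-maximal effect; cells exposed to compound for 40 hours at 37 °C before reading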); details: qHTS
In short: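 Luminescent ATP read-out (CellTiter-Glo, 20 min RT) after 40 hr compound exposure at 37 °C in complete medium. Signal normalized to DMSO (basal) and 100 uM tamoxifen (100% inhibition); concentration-response fitted with the standard Hill equation to give AC50.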

[2] = Cellular Toxicity (caspase-3) Jurkat (AID 655); details: Jurkat caspase-3 activation, luminescence; caspase-3 activation: at 92.2 µM (top of the series), DMSO = 0%, tamoxifen = 100%;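 note: cells exposed to compound for 16 h at 37 °C before reading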
In short: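 Jurkat cells (5000/well) in complete medium exposed 16 h at 37 C; caspase-3/7 activity read by Caspase-Glo luminescence after 20 min at room temperature. Normalized to DMSO and 100 uM tamoxifen; AC50 from Hill fits.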

[3] = Cellular Toxicity (caspase-3) BJ (AID 658); details: BJ fibroblasts, luminescence; Potency: caspase-3 activation; series mostly up to 91.7 µM; note: potency is the fitted concentration of half-maximal effect;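 for caspase-3 activation: 0% = DMSO basal and 100% = 10 µM staurosporine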
In short: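 qHTS, BJ fibroblasts, 1000 cells/well; 5 hr preincubation, 16 hr compound, 37 °C; Caspase-Glo 3/7 reagent, 1 hr RT; luminescence. DMSO = 0%, 10 uM staurosporine = 100%. Hill-equation AC50.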

[4] = biological target: Cytochrome P450 3A4 (Homo sapiens) (UniProt P08684); test: qHTS Assay for Inhibitors and Substrates of Cytochrome P450 3A4 (AID 884); details: recombinant CYP3A4, Luciferin-PPXE luminescence; series mostly up to 57.1 µM; note: % is set by controls: 0 for no effect and ±100 for the full control effect; nearly all actives have a fitted effect of over 50% in size
Chain of Cytochrome P450 3A4 (Homo sapiens) (P08684 whole entry, looked up): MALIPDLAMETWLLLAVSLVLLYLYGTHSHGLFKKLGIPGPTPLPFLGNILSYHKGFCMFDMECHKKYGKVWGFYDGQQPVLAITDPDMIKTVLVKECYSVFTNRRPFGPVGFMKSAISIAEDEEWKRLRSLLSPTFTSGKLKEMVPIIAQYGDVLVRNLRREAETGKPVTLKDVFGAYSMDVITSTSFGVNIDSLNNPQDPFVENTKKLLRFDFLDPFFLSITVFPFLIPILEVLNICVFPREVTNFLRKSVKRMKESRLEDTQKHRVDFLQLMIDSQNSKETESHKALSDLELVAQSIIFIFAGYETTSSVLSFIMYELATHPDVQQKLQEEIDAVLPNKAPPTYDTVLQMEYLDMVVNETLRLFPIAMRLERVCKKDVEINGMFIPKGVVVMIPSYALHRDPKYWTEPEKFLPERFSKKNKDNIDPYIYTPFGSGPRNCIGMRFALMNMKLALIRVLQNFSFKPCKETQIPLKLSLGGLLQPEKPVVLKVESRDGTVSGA
In short: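 Luminescent readout of luciferin produced by CYP3A4 (20 nM) dealkylation of Luciferin-PPXE, 25 uM (its KM). NADPH-driven reaction ran 60 min at RT after 10 min compound preincubation; data scaled to 57 uM ketoconazole as 100% inhibition.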

[5] = biological target: Estrogen receptor (Homo sapiens) (UniProt P03372); test: qHTS assay for small molecule antagonists of estrogen receptor alpha signaling (AID 588513; active = well fitted curve in the direction sought with a large enough effect in the signal ratio, with a control signal flat, not every such curve was filed as active; the % refers to the signal ratio; note: % is set by controls: 0 for no effect and ±100 for the full control effect); details: ER-alpha-UAS-bla HEK293, beta-lactamase ratio, antagonist mode; series mostly up to 76.9 µM
Chain of Estrogen receptor (Homo sapiens) (P03372 whole entry, looked up): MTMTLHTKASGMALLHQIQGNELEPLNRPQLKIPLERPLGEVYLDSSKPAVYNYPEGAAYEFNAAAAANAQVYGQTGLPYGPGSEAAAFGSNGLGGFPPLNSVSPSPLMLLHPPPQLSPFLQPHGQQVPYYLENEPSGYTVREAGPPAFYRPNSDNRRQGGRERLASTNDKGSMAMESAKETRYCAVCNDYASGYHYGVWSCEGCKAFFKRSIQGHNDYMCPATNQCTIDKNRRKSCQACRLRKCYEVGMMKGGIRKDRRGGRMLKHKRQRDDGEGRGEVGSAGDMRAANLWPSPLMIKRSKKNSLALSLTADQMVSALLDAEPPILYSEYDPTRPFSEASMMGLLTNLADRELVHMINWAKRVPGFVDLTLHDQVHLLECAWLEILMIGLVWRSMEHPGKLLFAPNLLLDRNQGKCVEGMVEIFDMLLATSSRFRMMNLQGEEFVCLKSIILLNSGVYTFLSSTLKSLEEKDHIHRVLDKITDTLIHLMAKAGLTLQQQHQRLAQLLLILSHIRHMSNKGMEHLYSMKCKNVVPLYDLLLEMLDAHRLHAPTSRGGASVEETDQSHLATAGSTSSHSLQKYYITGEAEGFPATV
In short: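 ER-alpha-UAS-bla GripTite HEK 293 cells in 2% charcoal/dextran-treated FBS medium; compounds titrated (1:2, duplicate), then stimulated with 0.5 nM 17-beta-estradiol for 18 h at 37C. CCF4 beta-lactamase fluorescence; Hill-fit IC50 and efficacy.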

[6] = biological target: Peroxisome proliferator-activated receptor gamma (Homo sapiens) (UniProt P37231); test: qHTS assay for small molecule agonists of peroxisome proliferator-activated receptor gamma signaling (AID 588536; active = well fitted curve in the direction sought with a large enough effect in the signal ratio, with a control signal flat, not every such curve was filed as active; the % refers to the signal ratio;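 note: 0% = DMSO basal wells and 100% = rosiglitazone at 2 µM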); details: HEK293 PPARg-UAS-bla, beta-lactamase ratio, 16 h, percent of rosiglitazone response, DMSO as zero; series mostly up to 76.7 µM
Chain of Peroxisome proliferator-activated receptor gamma (Homo sapiens) (P37231 whole entry, looked up): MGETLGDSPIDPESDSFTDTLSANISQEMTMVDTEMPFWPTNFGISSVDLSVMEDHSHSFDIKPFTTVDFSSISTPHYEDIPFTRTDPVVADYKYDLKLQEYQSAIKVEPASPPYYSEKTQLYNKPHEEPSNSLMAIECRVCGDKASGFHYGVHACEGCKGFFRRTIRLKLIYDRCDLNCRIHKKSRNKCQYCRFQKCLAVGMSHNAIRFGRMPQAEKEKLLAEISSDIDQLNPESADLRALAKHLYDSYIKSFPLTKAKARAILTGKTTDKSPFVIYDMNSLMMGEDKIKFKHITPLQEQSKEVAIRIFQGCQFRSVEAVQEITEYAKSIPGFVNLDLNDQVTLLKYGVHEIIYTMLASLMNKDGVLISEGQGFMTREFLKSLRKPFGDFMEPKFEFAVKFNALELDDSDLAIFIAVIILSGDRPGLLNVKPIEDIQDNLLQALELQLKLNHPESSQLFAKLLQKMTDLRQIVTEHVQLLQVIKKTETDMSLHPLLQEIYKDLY
In short: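 Compound treatment: 16 h, 37 C, HEK293 GeneBLAzer cells. Detection: CCF4, 2 h RT. Values: Hill-fit EC50, efficacy as % of 2 uM rosiglitazone.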

[7] = biological target: Vitamin D3 receptor (Homo sapiens) (UniProt P11473); test: qHTS assay for small molecule agonists of vitamin D receptor signaling (AID 588543; calls by dose curve;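 note: 0% = DMSO basal and 100% = reference agonist control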); details: HEK293T VDR-UAS-bla, beta-lactamase ratio, 16 h; series mostly up to 76.8 µM
Chain of Vitamin D3 receptor (Homo sapiens) (P11473 whole entry, looked up): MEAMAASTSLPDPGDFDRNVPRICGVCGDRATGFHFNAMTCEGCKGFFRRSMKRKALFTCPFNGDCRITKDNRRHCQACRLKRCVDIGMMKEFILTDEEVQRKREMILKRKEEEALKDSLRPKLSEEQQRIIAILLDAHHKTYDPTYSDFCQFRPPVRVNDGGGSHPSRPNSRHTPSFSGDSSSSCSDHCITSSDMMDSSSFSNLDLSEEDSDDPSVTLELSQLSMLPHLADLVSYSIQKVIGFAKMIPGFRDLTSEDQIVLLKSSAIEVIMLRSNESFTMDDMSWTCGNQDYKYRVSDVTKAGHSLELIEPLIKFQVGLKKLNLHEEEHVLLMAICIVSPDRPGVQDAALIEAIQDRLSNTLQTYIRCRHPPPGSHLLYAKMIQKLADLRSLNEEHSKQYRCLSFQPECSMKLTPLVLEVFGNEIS
In short: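 VDR-UAS-bla HEK293T cells, 2000/well, 2% charcoal-stripped FBS; compound titration 16 h at 37 C; CCF4 beta-lactamase ratio read. Normalized to 50 nM 1-alpha,25-dihydroxyvitamin D3 (100%) and DMSO; Hill fit gives EC50, efficacy.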

[8] = biological target: Voltage-gated inwardly rectifying potassium channel KCNH2 (Homo sapiens) (UniProt Q12809); test: qHTS Assay for Small Molecule Inhibitors of the Human hERG Channel Activity (AID 588834); details: U2OS BacMam hERG, FluxOR thallium flux fluorescence; series mostly up to 92.2 µM;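 note: lower thallium flux fluorescence means stronger hERG block; nearly all actives have a fitted effect of over 50% in size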; note: potency is the fitted concentration of half-maximal effect
Chain of Voltage-gated inwardly rectifying potassium channel KCNH2 (Homo sapiens) (Q12809 whole entry, looked up): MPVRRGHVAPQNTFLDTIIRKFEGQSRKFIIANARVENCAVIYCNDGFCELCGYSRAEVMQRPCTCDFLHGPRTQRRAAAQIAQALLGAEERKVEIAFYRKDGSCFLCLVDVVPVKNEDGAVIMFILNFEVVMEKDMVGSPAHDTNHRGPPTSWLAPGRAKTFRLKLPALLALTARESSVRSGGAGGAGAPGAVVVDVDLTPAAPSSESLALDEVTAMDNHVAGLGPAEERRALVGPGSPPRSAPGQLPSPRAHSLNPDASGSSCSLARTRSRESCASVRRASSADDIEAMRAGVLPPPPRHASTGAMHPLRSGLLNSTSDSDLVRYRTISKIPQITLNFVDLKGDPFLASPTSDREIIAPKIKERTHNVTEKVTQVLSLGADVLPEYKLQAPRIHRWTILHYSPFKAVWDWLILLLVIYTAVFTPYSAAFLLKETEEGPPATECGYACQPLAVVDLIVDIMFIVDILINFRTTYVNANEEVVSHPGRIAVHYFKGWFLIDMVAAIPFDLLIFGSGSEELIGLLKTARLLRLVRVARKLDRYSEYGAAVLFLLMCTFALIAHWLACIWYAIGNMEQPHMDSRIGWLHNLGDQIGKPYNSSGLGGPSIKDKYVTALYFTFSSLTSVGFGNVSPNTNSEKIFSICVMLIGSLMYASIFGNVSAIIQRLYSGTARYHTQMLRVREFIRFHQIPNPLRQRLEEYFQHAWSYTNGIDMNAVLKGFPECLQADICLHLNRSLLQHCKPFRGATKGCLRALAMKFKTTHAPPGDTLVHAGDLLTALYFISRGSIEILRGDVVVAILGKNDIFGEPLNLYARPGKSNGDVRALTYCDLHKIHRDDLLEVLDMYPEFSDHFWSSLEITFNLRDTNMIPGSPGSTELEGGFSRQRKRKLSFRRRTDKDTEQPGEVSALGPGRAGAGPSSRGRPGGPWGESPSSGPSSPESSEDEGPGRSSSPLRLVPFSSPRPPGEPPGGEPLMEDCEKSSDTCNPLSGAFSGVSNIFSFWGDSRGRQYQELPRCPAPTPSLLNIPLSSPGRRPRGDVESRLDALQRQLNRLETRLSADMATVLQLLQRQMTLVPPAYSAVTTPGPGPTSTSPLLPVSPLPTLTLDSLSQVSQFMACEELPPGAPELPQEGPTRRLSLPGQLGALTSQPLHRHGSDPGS
In short: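 Thallium serves as surrogate for K+ influx through BacMam-delivered hERG in U2OS cells. Compounds are added for about 10 minutes after dye loading; stimulation buffer then starts flux, monitored kinetically on FDSS.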

[9] = qHTS assay for small molecule activators of the p53 signaling pathway (AID 651743; active = well fitted activation curve with a large enough effect in the signal ratio, not every such curve was filed as active; the % refers to the signal ratio; note: potency is the fitted concentration of half-maximal effect; for activation: % of control where 0% means no effect); details: HCT-116 p53RE-bla, beta-lactamase FRET ratio, 16 h; activation: stronger effect = higher value
In short: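 Following 16 hours of compound exposure at 37 C, HCT-116 cells bearing the p53RE-bla reporter were loaded with LiveBLAzer B/G FRET substrate for 2 hours at room temperature and fluorescence intensity was recorded.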

[10] = qHTS assay for small molecule activators of the nuclear factor-kappa B (NF-kB) signaling pathway (AID 651749; active = well fitted activation curve with a large enough effect in the signal ratio; the % refers to the signal ratio; note: % of control where 0% means no effect); details: NF-kB-bla ME-180 cells, beta-lactamase FRET ratio, 16 h; stronger effect = higher value
In short: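 In this qHTS format, compounds acting as activators increase NF-kB-driven beta-lactamase in ME-180 cells, measured as disrupted FRET after 16 hr exposure at 37C and 5% CO2.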

[11] = biological target: Tumor necrosis factor (Homo sapiens) (UniProt P01375); test: qHTS assay to identify small molecules that stimulate Tumor Necrosis Factor-alpha (TNF-alpha) secretion (AID 651757; active = well fitted curve in the direction sought with a large enough effect in the signal ratio; the % refers to the signal ratio; note: 0% is about no effect); details: Human cells, HTRF 665/615 ratio; series mostly up to 92.2 µM
Chain of Tumor necrosis factor (Homo sapiens) (P01375 whole entry, looked up): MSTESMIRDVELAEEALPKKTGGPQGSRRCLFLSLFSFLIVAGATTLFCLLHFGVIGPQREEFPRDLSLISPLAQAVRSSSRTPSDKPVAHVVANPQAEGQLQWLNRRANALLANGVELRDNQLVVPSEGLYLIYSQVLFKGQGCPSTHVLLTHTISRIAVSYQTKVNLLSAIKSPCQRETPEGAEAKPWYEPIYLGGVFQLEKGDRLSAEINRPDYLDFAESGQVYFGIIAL
In short: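 Human monocytic THP-1 cells are plated, treated with compound and held at 37 C for 17 hrs. Labeled anti-TNF-alpha antibody mixture is then added; after 3 hr at room temperature, TR-FRET signal reports secreted TNF-alpha.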

[12] = qHTS assay for small molecule antagonists of the retinoid-related orphan receptor gamma (ROR-gamma) signaling pathway - cell viability counter screen (AID 720652; active = well fitted curve in the direction sought with a large enough effect in the repeat runs; an effect the other way counts as inactive or inconclusive;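 note: CHO reporter cells with doxycycline-induced ROR-gamma expression; compound exposure lasted 16 hr before ATP read; % is set by controls: 0 for no effect and ±100 for the full control effect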); details: RORgamma reporter cell line viability counter screen; series mostly up to 92.2 µM
In short: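 Steps: seed CHO cells bearing TET-inducible ROR and ROR response element-luciferase; rest 5 hr at 37 C; add compound, then doxycycline; incubate 16 hr; add CellTiter-Glo and read luminescence as ATP-based viability.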

[13] = qHTS assay for small molecule activators of the human pregnane X receptor (PXR) signaling pathway (AID 720659; call rule not given here; note: 0% is about no effect); details: DPX-2 HepG2 CYP3A4-luciferase, 24 h; series mostly up to 92.3 µM
[14] = Cell Viability - Jurkat (AID 426;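 active = dose-dependent loss of cell ATP signal giving a full or clear fitted curve, ranked by lower potency value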;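 note: potency is the fitted concentration of half-maximal effect; cells exposed to compound for 40 hours at 37 °C before ATP read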); details: qHTS
In short: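 Cells of the human T-cell leukemia line Jurkat (E6-1) are seeded at 5000 per well, treated with compound across a concentration range for 40 hours at 37 °C, then lysed with CellTiter-Glo; luminescence reports ATP.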

[15] = Cell Viability - LYMP1-002 - Assay at 16 hr (AID 948); details: LYMP1-002 lymphoblastoid cell viability; series mostly up to 92.2 µM;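 note: 0% = DMSO alone and full effect = 92 µM tetraoctylammonium bromide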
In short: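 LYMP1-002 human lymphoblastoid cells, 2500/well, were treated with compounds for 16 hr at 37 C in complete medium. Viability was read as intracellular ATP by CellTiter-Glo luminescence, and AC50 was derived from a Hill fit to concentration-response data.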

[16] = Cell Viability - LYMP2-003 (AID 965); details: LYMP2-003 lymphoblastoid cell viability; series mostly up to 92.2 µM;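 note: cells exposed to compounds for 24 h before reading; 0% = DMSO only and full effect = 92 µM tetraoctylammonium bromide; nearly all actives have a fitted effect of over 50% in size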
In short: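 Human lymphoblastoid LYMP2-003 cells, 2500/well, exposed to compounds for 24 h at 37 C in complete medium. Viability read as intracellular ATP by CellTiter-Glo luminescence; AC50 from Hill-equation fits of qHTS concentration-response data.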

[17] = Cell Viability - LYMP1-002 - Assay at 24 hr (AID 993); details: LYMP1-002 lymphoblastoid cells viability; series mostly up to 92.2 µM; note: % is set by controls: 0 for no effect and ±100 for the full control effect
In short: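 Acute toxicity is measured as concentration-dependent loss of cellular ATP in a human lymphoblastoid line (Coriell LYMP1-002) after 24 h treatment in complete medium. ATP is quantified by luciferase luminescence and AC50 derived by Hill modelling.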

[18] = qHTS assay for small molecule agonists of the antioxidant response element (ARE) signaling pathway (AID 651741; active = well fitted activation curve with a large enough effect in the signal ratio; the % refers to the signal ratio; note: potency is the fitted concentration of half-maximal effect; for activation: % of control where 0% means no effect); details: HepG2 ARE-bla reporter, beta-lactamase FRET ratio, 16 h; series mostly up to 96 µM
In short: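 Stably integrated ARE-beta-lactamase reporter HepG2 cells; 16 h compound incubation, 37 C; LiveBLAzer FRET substrate 2 h at room temperature; fluorescence intensity.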

[19] = Cellular Toxicity (caspase-3) Hek293 (AID 664); details: HEK293 caspase-3 activation, DMSO = 0%, 100 µM tamoxifen = 100%; at 92.2 µM (top of the series);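 note: cells exposed to compound for 16 h at 37 °C before readout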
In short: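 qHTS, HEK293 (human embryonic kidney), 16 h cpd exposure in complete medium. Caspase-3/7 activation = luminescence increase; normalized to DMSO/100 uM tamoxifen; Hill-fit AC50.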

[20] = biological target: Nuclear receptor ROR-gamma (Homo sapiens) (UniProt P51449); test: qHTS assay for small molecule antagonists of the retinoid-related orphan receptor gamma (ROR-gamma) signaling pathway (AID 651802); details: ROR-gamma antagonist cell reporter assay; series mostly up to 92.2 µM; note: nearly all actives have a fitted effect of over 60% in size; note: potency is the fitted concentration of half-maximal effect
Chain of Nuclear receptor ROR-gamma (Homo sapiens) (P51449 whole entry, looked up): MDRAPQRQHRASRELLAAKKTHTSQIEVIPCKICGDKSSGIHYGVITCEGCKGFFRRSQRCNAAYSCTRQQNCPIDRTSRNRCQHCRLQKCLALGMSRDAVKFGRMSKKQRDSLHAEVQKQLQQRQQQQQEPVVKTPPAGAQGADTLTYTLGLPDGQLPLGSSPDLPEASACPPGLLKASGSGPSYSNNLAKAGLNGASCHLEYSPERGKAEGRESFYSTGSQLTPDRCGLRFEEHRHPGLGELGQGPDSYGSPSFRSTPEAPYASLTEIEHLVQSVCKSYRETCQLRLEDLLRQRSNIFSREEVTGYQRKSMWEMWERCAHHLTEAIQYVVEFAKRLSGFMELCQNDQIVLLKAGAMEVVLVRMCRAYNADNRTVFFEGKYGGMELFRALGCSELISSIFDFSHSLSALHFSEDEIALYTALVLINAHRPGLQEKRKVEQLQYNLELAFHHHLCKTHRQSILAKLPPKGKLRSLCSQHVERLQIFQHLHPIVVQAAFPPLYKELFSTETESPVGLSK
In short: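 Steps: cells dispensed; compound or DMSO transferred by pin tool; doxycycline added to induce the ROR response element-driven luciferase; plates held 16hr at 37C; ONE-Glo added and luminescence measured.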

O=CC(=O)c1ccccc1
inactive: Potency [1] > 92 µM | Potency [2] | Potency [3] | Potency [4] | outcome [5] | outcome [6] | Potency [7] | Potency [8] | activation [9] -5.31% | activation [10] -1.11% | Potency [11] | Potency [12] | outcome [13]

Nc1cc(C(=O)O)c(O)c(S(=O)(=O)O)c1
inactive: Potency [14] > 92 µM | Potency [1] > 92 µM | Potency [2] | Potency [3] | Potency [4] | Potency [15] | Potency [16] | Potency [17] | outcome [6] | Potency [7] | Potency [8] | Potency [18] | activation [9] -4.77% | Potency [12] | outcome [13]

Nc1cnn([C@@H]2O[C@H](CO)[C@@H](O)[C@H]2O)c(=O)n1
inactive: Potency [1] > 92 µM | caspase-3 activation [19] -2.69% | Potency [4] | Potency [15] | Potency [17] | outcome [5] | outcome [6] | Potency [7] | Potency [8] | Potency [18] | Potency [11] | Potency [12] | outcome [13]
active: Potency [9] 0.794 µM | Potency [20] 5.31 µM

O=C(Cl)c1ccc([N+](=O)[O-])cc1
inactive: Potency [14] > 92 µM | Potency [1] > 92 µM | caspase-3 activation [19] -0.0349% | Potency [4] | Potency [15] | Potency [16] | Potency [17] | outcome [5] | outcome [6] | Potency [8] | Potency [18] | activation [10] -1.16% | Potency [11] | Potency [20] | Potency [12] | outcome [13]

CCOC(=O)C1OC1c1ccccc1 (centres undefined)
inactive: Potency [14] > 92 µM | Potency [1] > 92 µM | Potency [3] | caspase-3 activation [19] 0.955% | Potency [15] | outcome [6] | Potency [7] | activation [9] 6.05% | activation [10] 0.437% | Potency [11] | Potency [20] | Potency [12] | outcome [13]

O=C(O)/C=C/c1ccc(/C=C/C(=O)O)cc1
inactive: Potency [14] > 92 µM | Potency [1] > 92 µM | Potency [2] | caspase-3 activation [19] -11.2% | Potency [4] | outcome [6] | Potency [18] | activation [9] 1.28% | activation [10] -0.449% | Potency [20] | Potency [12] | outcome [13]

O=C(OCc1ccccc1)c1ccccc1O
active: Potency [8] 39.8 µM
inactive: Potency [14] > 92 µM | Potency [1] > 92 µM | Potency [3] | caspase-3 activation [19] -1.91% | Potency [4] | Potency [15] | Potency [16] | Potency [17] | outcome [5] | Potency [7] | activation [9] 1.07% and -2.52% | activation [10] -0.301% and -2.68% | Potency [11] | Potency [20] | Potency [12] | outcome [13]

Cc1ccc(S(N)(=O)=O)cc1
inactive and 68.6 µM (active): Potency [18]
inactive: Potency [14] > 92 µM | Potency [1] > 92 µM | Potency [2] | caspase-3 activation [19] -1.71% | Potency [4] | Potency [16] | outcome [6] | Potency [7] | Potency [8] | activation [9] -4.8% and 0.0231% | activation [10] 1.55% and -0.345% | Potency [12] | outcome [13]

C=CC(C)(O)CCCC(C)CCCC(C)CCCC(C)C (centres undefined)
inactive: Potency [1] > 92 µM | Potency [3] | caspase-3 activation [19] 1.05% | outcome [5] | outcome [6] | Potency [7] | Potency [8] | Potency [18] | activation [9] -2.56% | activation [10] -0.414% | Potency [11] | outcome [13]

Cc1c(N)cccc1Cl
inactive: Potency [14] > 92 µM | Potency [1] > 92 µM | Potency [2] | Potency [3] | caspase-3 activation [19] 0.378% | Potency [4] | Potency [16] | outcome [5] | outcome [6] | Potency [7] | Potency [8] | Potency [18] | activation [9] -0.236% | activation [10] 0.113% | Potency [11] | Potency [20] | Potency [12] | outcome [13]

C[C@@H]1CC2(OC(O)[C@]3(C)O[C@H]23)O[C@H]2C[C@@]3(C)[C@@H]4CC[C@H]5C(C)(C)C(O[C@@H]6OC[C@@H](O)[C@H](O)[C@H]6O)CC[C@@]56C[C@@]46CC[C@]3(C)[C@@H]12 (some centres undefined)
inactive: Potency [14] 41.2 µM | Potency [4] | Potency [8] | activation [9] -3.37% | activation [10] -2.65% | Potency [11] | outcome [13]
active: Potency [3] 31.6 µM | Potency [20] 33.5 µM
